# Experimental data taken from PubChem BioAssay (EPA / NIEHS).
# Active and inactive are the calls of the source. How the source made its calls: active means hit-call score of the fitted dose curve at least 0.9, where 1 is the maximum; inactive means score below 0.9.
# Tests used:
# Settings in all cases: mRNA level, 48 h; actives raise or lower the signal
# [1] = read-out: Fatty Acid-Binding Protein 1 (FABP1), FABP1 (gene 2168); assay: LTEA_HepaRG_FABP1: Life Technologies and Expression Analysis (LTEA) Assay for Fatty Acid-Binding Protein 1 (FABP1) using HepaRG (AID 2283494)
# Procedure, shortened: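 Differentiated human HepaRG cells were exposed in duplicate for 48 h in serum-free induction medium to 8-point half-log concentration series topping at 100 uM in 0.5% DMSO. FABP1 mRNA measured by TaqMan qRT-PCR, normalized to ACTB/GAPDH/POLR2A; bidirectional fit versus DMSO.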
# [2] = read-out: Cytochrome P450 4A22 (Homo sapiens) (UniProt Q5TCH4); assay: LTEA_HepaRG_CYP4A22: Life Technologies and Expression Analysis (LTEA) Assay for Cytochrome P450 4A22 (CYP4A22) using HepaRG (AID 2283495)
# Procedure, shortened: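 Differentiated HepaRG cells in serum-free induction medium exposed 48 h in duplicate to eight half-log concentrations up to 100 uM in 0.5% DMSO. CYP4A22 mRNA quantified by TaqMan qRT-PCR, normalized to ACTB, GAPDH and POLR2A; bidirectional fit versus DMSO.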
# [3] = read-out: Cytochrome P450 7A1 (Homo sapiens) (UniProt P22680); assay: LTEA_HepaRG_CYP7A1: Life Technologies and Expression Analysis (LTEA) Assay for Cytochrome P450 7A1 (CYP7A1) using HepaRG (AID 2283496)
# Procedure, shortened: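 Gene expression endpoint in human HepaRG liver cells treated for 48 h with test chemicals (up to 100 uM, 0.5% DMSO). Values come from bidirectional concentration-response fitting versus DMSO.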
# [4] = read-out: Glutathione S-Transferase (GSTA2), GSTA2 (gene 2939); assay: LTEA_HepaRG_GSTA2: Life Technologies and Expression Analysis (LTEA) Assay for Glutathione S-Transferase (GSTA2) using HepaRG (AID 2283497)
# Procedure, shortened: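 Human HepaRG cells, plated 48 h, then exposed in serum-free induction medium for 48 h to eight half-log concentrations up to 100 uM in 0.5% DMSO, duplicate. GSTA2 mRNA by qRT-PCR, normalized to ACTB/GAPDH/POLR2A; bidirectional fit versus DMSO.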
# [5] = read-out: Glutamate-cysteine ligase catalytic (GCLC), GCLC (gene 2729); assay: LTEA_HepaRG_GCLC: Life Technologies and Expression Analysis (LTEA) Assay for Glutamate-cysteine ligase catalytic (GCLC) using HepaRG (AID 2283498)
# Procedure, shortened: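 Differentiated human HepaRG cells, plated 48 h then switched to serum-free induction medium, were exposed in duplicate for 48 h to 8 half-log concentrations topping at 100 uM in 0.5% DMSO. GCLC mRNA was quantified by qRT-PCR against ACTB, GAPDH and POLR2A.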
# [6] = read-out: growth arrest and DNA damage 45 (GADD45G), GADD45G (gene 10912); assay: LTEA_HepaRG_GADD45G: Life Technologies and Expression Analysis (LTEA) Assay for growth arrest and DNA damage 45 (GADD45G) using HepaRG (AID 2283499)
# Procedure, shortened: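 Differentiated human HepaRG cells, 48 h post-plating, exposed 48 h in serum-free induction medium to 8 half-log concentrations (top 100 uM, 0.5% DMSO) in duplicate. GADD45G mRNA measured by Fluidigm TaqMan qRT-PCR, normalized to ACTB, GAPDH, POLR2A; bidirectional fit versus DMSO.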
# [7] = read-out: Glutathione S-transferase M3 (GSTM3), GSTM3 (gene 2947); assay: LTEA_HepaRG_GSTM3: Life Technologies and Expression Analysis (LTEA) Assay for Glutathione S-transferase M3 (GSTM3) using HepaRG (AID 2283501)
# Procedure, shortened: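 Differentiated human HepaRG cells were exposed in duplicate for 48 h in serum-free induction medium, 8 points from 100 uM top in half-log steps, 0.5% DMSO. GSTM3 mRNA was measured by TaqMan qRT-PCR, normalized to ACTB, GAPDH and POLR2A; bidirectional fit versus DMSO.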
# [8] = read-out: Heat shock 70 kDa protein 1 (HSPA1A), gene 3303; assay: LTEA_HepaRG_HSPA1A: Life Technologies and Expression Analysis (LTEA) Assay for Heat shock 70 kDa protein 1 (HSPA1A) using HepaRG (AID 2283502)
# Procedure, shortened: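 HSPA1A induction in human HepaRG liver cells is measured after 48 h of chemical treatment (100 uM maximum, 0.5% DMSO vehicle). Expression comes from qRT-PCR normalized to endogenous controls.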
# [9] = read-out: 3-Hydroxy-3-Methylglutaryl-CoA Synthase 2 (HMGCS2), HMGCS2 (gene 3158); assay: LTEA_HepaRG_HMGCS2: Life Technologies and Expression Analysis (LTEA) Assay for 3-Hydroxy-3-Methylglutaryl-CoA Synthase 2 (HMGCS2) using HepaRG (AID 2283504)
# Procedure, shortened: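 Human HepaRG cells in serum-free induction medium were exposed in duplicate for 48 h to 8-point half-log series from 100 uM top in 0.5% DMSO. HMGCS2 mRNA measured by TaqMan qRT-PCR, normalised to ACTB, GAPDH, POLR2A; bidirectional fit versus DMSO.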
# HGF (gene 3082) = assay: LTEA_HepaRG_HGF: Life Technologies and Expression Analysis (LTEA) Assay for Hepatocyte Growth Facto (HGF) using HepaRG (AID 2283505)
# Procedure, shortened: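 Differentiated HepaRG cells in serum-free induction medium exposed 48 h in duplicate, 8 half-log concentrations from 100 uM in 0.5% DMSO. HGF mRNA by qRT-PCR, normalised to ACTB, GAPDH, POLR2A; bidirectional fitting.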
# [10] = read-out: Insulin Like Growth Factor 1 (IGF1), IGF1 (gene 3479); assay: LTEA_HepaRG_IGF1: Life Technologies and Expression Analysis (LTEA) Assay for Insulin Like Growth Factor 1 (IGF1) using HepaRG (AID 2283506)
# Procedure, shortened: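 Using human HepaRG liver cells, IGF1 transcript induction or suppression is measured 48 h after dosing across eight concentrations capped at 100 uM. Values derive from bidirectional concentration-response fitting with DMSO as baseline.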
# [11] = read-out: Insulin-like growth factor-binding protein 1 (IGFBP1), IGFBP1 (gene 3484); assay: LTEA_HepaRG_IGFBP1: Life Technologies and Expression Analysis (LTEA) Assay for Insulin-like growth factor-binding protein 1 (IGFBP1) using HepaRG (AID 2283508)
# Procedure, shortened: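 HepaRG cells, plated 48 h then switched to serum-free induction medium, exposed in duplicate for 48 h to 8-point half-log series from 100 uM in 0.5% DMSO. mRNA measured by qRT-PCR, normalized to ACTB/GAPDH/POLR2A; bidirectional fit versus DMSO.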
# [12] = read-out: Interleukin 6 (IL6), IL6 (gene 3569); assay: LTEA_HepaRG_IL6: Life Technologies and Expression Analysis (LTEA) Assay for Interleukin 6 (IL6) using HepaRG (AID 2283509)
# Procedure, shortened: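 Differentiated human HepaRG cells, plated 48 h then switched to serum-free induction medium, were exposed in duplicate for 48 h to eight half-log concentrations up to 100 uM in 0.5% DMSO. IL6 mRNA measured by qRT-PCR, normalized to ACTB/GAPDH/POLR2A.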
# [13] = read-out: Interleukin 6 Receptor (IL6R), IL6R (gene 3570); assay: LTEA_HepaRG_IL6R: Life Technologies and Expression Analysis (LTEA) Assay for Interleukin 6 Receptor (IL6R) using HepaRG (AID 2283510)
# Procedure, shortened: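 Concentration-response in human liver HepaRG cells: eight concentrations from 100 uM downward by half-logs, 48 h exposure, 0.5% DMSO vehicle. IL6R mRNA change measured by qRT-PCR and fitted in both directions relative to vehicle.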
# [14] = read-out: Potassium channel subfamily K member 1 (KCNK1), KCNK1 (gene 3775); assay: LTEA_HepaRG_KCNK1: Life Technologies and Expression Analysis (LTEA) Assay for Potassium channel subfamily K member 1 (KCNK1) using HepaRG (AID 2283511)
# Procedure, shortened: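 Differentiated human HepaRG cells in serum-free induction medium were exposed in duplicate for 48 h to 8 half-log concentrations up to 100 uM in 0.5% DMSO. KCNK1 mRNA was measured by TaqMan qRT-PCR, normalized to ACTB, GAPDH and POLR2A, and fitted bidirectionally versus DMSO.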
# [15] = read-out: Keratin 19 (KRT19), KRT19 (gene 3880); assay: LTEA_HepaRG_KRT19: Life Technologies and Expression Analysis (LTEA) Assay for Keratin 19 (KRT19) using HepaRG (AID 2283512)
# Procedure, shortened: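 Differentiated HepaRG cells in serum-free induction medium, exposed 48 h in duplicate to 8 half-log concentrations up to 100 uM in 0.5% DMSO. KRT19 mRNA by qRT-PCR, normalized to ACTB, GAPDH, POLR2A; bidirectional fit vs DMSO.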
# [16] = read-out: Hypoxia-inducible factor 1-alpha (Homo sapiens) (UniProt Q16665); assay: LTEA_HepaRG_HIF1A: Life Technologies and Expression Analysis (LTEA) Assay for Hypoxia-inducible factor 1 (HIF1A) Trancription factor using HepaRG (AID 2283503)
# Procedure, shortened: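 HepaRG, 48 h exposure, 8-pt half-log series from 100 uM, 0.5% DMSO vehicle, duplicates. Readout: HIF1A transcript by qRT-PCR (Fluidigm array), housekeeping-normalised. Bidirectional curve fit vs DMSO baseline.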
# [17] = read-out: Intercellular Adhesion Molecule 1 (ICAM1), ICAM1 (gene 3383); assay: LTEA_HepaRG_ICAM1: Life Technologies and Expression Analysis (LTEA) Assay for Intercellular Adhesion Molecule 1 (ICAM1) using HepaRG (AID 2283507)
# Procedure, shortened: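 Differentiated human HepaRG cells in serum-free induction medium exposed 48 h in duplicate to 8 half-log concentrations (top 100 uM, 0.5% DMSO). ICAM1 mRNA quantified by TaqMan qRT-PCR, normalized to ACTB, GAPDH and POLR2A; bidirectional fitting versus DMSO.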
# [18] = read-out: Glutamate-cysteine ligase regulatory (GCLM), GCLM (gene 2730); assay: LTEA_HepaRG_GCLM: Life Technologies and Expression Analysis (LTEA) Assay for Glutamate-cysteine ligase regulatory (GCLM) using HepaRG (AID 2283500)
# Procedure, shortened: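 Human liver HepaRG cultures receive test chemicals for 48 hours at up to 100 uM in 0.5% DMSO. GCLM expression is measured by qRT-PCR and analysed for increases or decreases against vehicle.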
# Hypoxia-inducible factor 1-alpha (Homo sapiens), sequence (Q16665 whole entry, looked up): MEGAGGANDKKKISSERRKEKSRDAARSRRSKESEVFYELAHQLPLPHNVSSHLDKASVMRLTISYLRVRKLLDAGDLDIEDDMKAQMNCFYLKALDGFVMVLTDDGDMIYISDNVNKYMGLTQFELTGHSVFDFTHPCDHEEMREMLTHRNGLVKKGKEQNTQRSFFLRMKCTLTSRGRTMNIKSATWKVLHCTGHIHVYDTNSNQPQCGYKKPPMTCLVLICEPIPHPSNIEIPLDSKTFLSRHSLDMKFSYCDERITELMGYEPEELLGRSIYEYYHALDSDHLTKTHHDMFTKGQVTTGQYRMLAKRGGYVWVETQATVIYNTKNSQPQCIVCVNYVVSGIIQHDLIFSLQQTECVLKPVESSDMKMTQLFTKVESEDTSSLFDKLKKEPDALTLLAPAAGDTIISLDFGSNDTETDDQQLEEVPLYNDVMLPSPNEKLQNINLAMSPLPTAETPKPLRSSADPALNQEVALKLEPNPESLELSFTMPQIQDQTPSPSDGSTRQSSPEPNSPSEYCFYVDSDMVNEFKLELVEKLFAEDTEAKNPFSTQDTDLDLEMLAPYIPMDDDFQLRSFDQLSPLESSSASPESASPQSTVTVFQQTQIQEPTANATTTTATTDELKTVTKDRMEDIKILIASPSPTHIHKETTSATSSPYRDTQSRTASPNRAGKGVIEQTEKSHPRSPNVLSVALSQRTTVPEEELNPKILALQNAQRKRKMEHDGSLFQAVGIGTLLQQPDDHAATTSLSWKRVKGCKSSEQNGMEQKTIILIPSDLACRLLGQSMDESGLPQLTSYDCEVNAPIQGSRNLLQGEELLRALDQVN
smiles,measurement,setting,value
O=C1NC(=O)C(c2ccccc2)(c2ccccc2)N1,AC50,[1],17.9 µM (active)
same,AC50,[2],9.92 µM (active)
same,outcome,[3],inactive
same,AC50,[4],9.92 µM (active)
same,outcome,[5],inactive
same,outcome,[6],inactive
same,outcome,[7],inactive
same,outcome,[8],inactive
same,outcome,[9],inactive
same,outcome,HGF (gene 3082),inactive
same,outcome,[10],inactive
same,outcome,[11],inactive
same,outcome,[12],inactive
same,outcome,[13],inactive
same,outcome,[14],inactive
same,outcome,[15],inactive
CC(C)(O)c1ccc(CNC(=O)c2cccnc2Oc2ccc(F)cc2)cc1,AC50,[1],21.9 µM (active)
same,AC50,[2],26.6 µM (active)
same,outcome,[4],inactive
same,outcome,[5],inactive
same,outcome,[6],inactive
same,outcome,[7],inactive
same,outcome,[8],inactive
same,outcome,[16],inactive
same,outcome,[9],inactive
same,outcome,HGF (gene 3082),inactive
same,AC50,[10],50 µM (active)
same,outcome,[17],inactive
same,outcome,[11],inactive
same,outcome,[12],inactive
same,outcome,[13],inactive
same,outcome,[14],inactive
same,outcome,[15],inactive
CC(=O)[C@@]1(O)CC[C@H]2[C@@H]3CCC4=CC(=O)CC[C@]4(C)[C@H]3CC[C@@]21C,outcome,[1],inactive
same,outcome,[4],inactive
same,outcome,[5],inactive
same,outcome,[6],inactive
same,outcome,[18],inactive
same,outcome,[7],inactive
same,outcome,[8],inactive
same,outcome,[9],inactive
same,outcome,HGF (gene 3082),inactive
same,outcome,[10],inactive
same,outcome,[11],inactive
same,outcome,[12],inactive
same,outcome,[13],inactive
same,outcome,[14],inactive
same,outcome,[15],inactive
O=C1O[C@H]([C@H](O)CO)C(O)=C1O,outcome,[1],inactive
same,outcome,[2],inactive
same,outcome,[4],inactive
same,outcome,[5],inactive
same,outcome,[6],inactive
same,outcome,[7],inactive
same,outcome,[8],inactive
same,outcome,[16],inactive
same,outcome,[9],inactive
same,outcome,HGF (gene 3082),inactive
same,outcome,[10],inactive
same,outcome,[11],inactive
same,outcome,[12],inactive
same,outcome,[13],inactive
same,outcome,[14],inactive
same,outcome,[15],inactive
CC(C)OC(=O)C(C)(C)Oc1ccc(C(=O)c2ccc(Cl)cc2)cc1,AC50,[1],50 µM (active)
same,AC50,[2],2.19 µM (active)
same,outcome,[3],inactive
same,outcome,[4],inactive
same,outcome,[5],inactive
same,outcome,[6],inactive
same,outcome,[7],inactive
same,outcome,[8],inactive
same,AC50,[9],4.29 µM (active)
same,outcome,HGF (gene 3082),inactive
same,outcome,[10],inactive
same,outcome,[11],inactive
same,outcome,[12],inactive
same,outcome,[13],inactive
same,outcome,[14],inactive
same,outcome,[15],inactive
